This note sets out measurements from PubChem BioAssay (NCI).

About 83,000 compounds went through this panel and 20% of them were active in at least one assay; those are over-represented in the sample as a whole.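 Activity criterion: percent growth below 10, measured after cells in 96-well plates were exposed to a single compound concentration for 48 hours.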 Unmarked numbers belong to inactive results. Active and inactive are the calls of the source.

The test system of this test is MOLT-4 leukemia. Kind of test: NCI-60 one-dose screen, 48 h (100 = growth as untreated, 0 = no growth, -100 = all killed). Conditions: 10 µM unless noted. The method, then:
Growth inhibition of the MOLT-4 human tumor cell line is measured as a screen for anti-cancer activity. Cells are grown in 96 well plates and exposed to the test compound for 48 hours. Compounds are tested at a single concentration, which is 10^-5 M for most compounds. The reported endpoint is percent growth (GI% or GIPRCNT), where numbers from 0 - 100% represent growth inhibition, and numbers from -100% - 0 represent cell death. For example, a value of 40 represents 60% growth inhibition. A value of 0 means no net growth occurred over the course of the experiment. A value of -40 indicates 40% of cells at the beginning of the experiment died by the end of the experiment. A value of -100 means all cells are dead at the end of the experiment.
NCI-60 Human Tumor Cell Lines Screen was performed using the standard one-dose NCI protocol, which is described in more detail at https://dtp.cancer.gov/discovery_development/nci-60/default.htm.
Compounds with GIPRCNT values below 10 were considered active. Activity score was based on GIPRCNT using the following formula: […]
Score is 0 for GIPRCNT values of 100 or above, 50 for GIPRCNT values of 0, and 100 for GIPRCNT values of -100.
`CCCCCCCCCCC(C[N+](C)(C)C/C=C/c1ccccc1)C(O)c1ccccc1` (stereo not given): the growth is -24.4% (active).

With `COc1ccc(Cn2cc3c(c2-c2ccc(OC)cc2)CCc2cnoc2-3)cc1`, the growth is 23.7%.

Regarding `COc1cc2cc3cc4cc(OC)c(OC)cc4c(C)[n+]3cc2cc1OC` (tested in a mixture with another compound), the growth is 40.1%.

For the compound `COC(=O)[C@H](Cc1cn(C)cn1)NC(=O)[C@@H](NC(=O)Nc1cc(C(F)(F)F)cc(C(F)(F)F)c1)C(C)(C)C`, the growth was -25.7% [100 µM] (active).

On to `O=C(/C=C/c1ccc(Cl)cc1)c1ccc(Cl)cc1`, for which the growth is 81%.

In the case of `CSC1=Nc2c(c(C)c(-c3ccccc3)n2CCCCl)C2=NC(=O)CN12`, the growth is 50.6%.

With `CC#Cc1nc(Nc2cc(C)[nH]n2)c2ccccc2n1`, the growth is -43.3% [100 µM] (active).

In the case of `COC1(OC)N=C(N)C2(C#N)C3(C(=O)Nc4ccccc43)C12C#N` (stereo not given), the growth is 88.7%.

`CC(=O)c1ccc2c(c1)c1ccccc1n2C`: the growth is 82%.

As to `C/C=C(/C)C(=O)OC1C=C(CO)C(=O)C(OC(=O)C2(C)OC2C)C1C(C)C` (stereo not given), the growth was -3.66% (active).

For `COc1ccc(C(=O)NCCNc2nccc(-c3c(-c4ccc(F)cc4)nc4sccn34)n2)cc1`, the growth is 59.8%.

For `COc1cc(OC)cc(-c2ccc(-c3ccc(C(=N)N)cc3)s2)c1`, the growth was -48.8% (active).

As to `Cc1c(O)c(N=Nc2ccc(C(=O)O)c(O)c2)c2ccccc2c1O`, the growth is 76.6%.

With `Cc1ccc2c(c1)C(=O)CCS2`, the growth was 118%.

Regarding `O=C1c2cc([N+](=O)[O-])ccc2-c2cc(Cl)c(NC(=O)C(F)(F)F)cc21`, the growth is 94%.

Turning to `Cc1nc2c(nnn2-c2ccccc2)c2nc(-c3ccc(Cl)cc3)oc(=O)c12`, the growth is 113%.

On to `CC1(C)CC(=O)C2=C(C1)Oc1nc(N)c(C#N)c(N)c1C2c1ccc(F)cc1` (stereo not given), for which the growth is 74.4%.

For `COc1cc(NC(=O)CSc2nc3ccc(Cl)cc3c(=O)n2-c2ccc(F)cc2)cc(OC)c1OC`, the growth was 61.8%.

Regarding `Oc1ccccc1/C=N/N=C/c1c(O)ccc2ccccc12`, the growth was 57.7%.

Take `CCN(CC)CCOC(=O)c1cccnc1`: the growth was 94.2%.

In the case of `O=C(N/N=C/c1ccccc1Cl)c1cccc2ccccc12`, the growth was 112%.

For `CC(=O)Oc1cc2ccccc2cc1C(C)C`, the growth is 109%.

Consider `Cc1[nH]n(C(=S)Nc2nc3cc(Cl)c(F)cc3s2)c(=O)c1N=Nc1ccc(F)c(Cl)c1`, for which the growth is -16.5% (active).

For the compound `CC(=O)Nc1nc(C)c(C(=O)NN)s1`, the growth was 111%.

As to `O=C(N/N=C/c1coc2ccccc2c1=O)c1cc2oc(-c3ccccc3)cc2[nH]1`, the growth was 55.9%.

`CCCCCCCCCCCCCCCCCC1=NCCN1CCNC(C)=O`: the growth is 62.6%.

For `CCN(CCO)CCNc1ccc(C)c2sc3cc(OC)ccc3c(=O)c12`, the growth is 21.7%.

Consider `Cc1ccc(S(=O)(=O)NC(CCC(=O)Nc2ccccc2)C(=O)Nc2ccccc2)cc1` (stereo not given), for which the growth was 8.8% (active).

Regarding `O=C(/C=C\c1ccccc1Cl)c1ccccc1`, the growth was 91.8%.

Consider `COc1cc2c(c3c1c(=O)c1cccc(F)c1n3C)C=CC(C)(C)O2`, for which the growth was 85.2%.

Turning to `CCCCCCN(CCCCCC)CCC(=O)Nc1ccc(S(=O)(=O)c2ccc(NC(=O)CCN(CCCCCC)CCCCCC)cc2)cc1`, the growth was 59.1%.

`COc1cc(N)c2nccc(C)c2c1OC`: the growth was 80.6%.

In the case of `CC(=O)Nc1ccc(S(=O)(=O)Cl)cc1`, the growth was 104%.

For `CCCCCCCCC/C(=N\NC(=O)c1ccncc1)c1ccc(O)c(O)c1O`, the growth is 15.5%.

For the compound `Cc1nc(NC(=O)NC2CCCCC2)sc1C(=O)NN`, the growth is 116%.

On to `C[C@H]1C[C@@H](n2cnc3c(N)nccc32)[C@H](O)[C@@H]1O`, for which the growth was 65%.

As to `O=C(CCl)NC1c2ccccc2Oc2ccccc21`, the growth is 62.6%.

On to `CC(=O)Nc1nc(C)c(C(=O)NNS(=O)(=O)c2ccccc2)s1`, for which the growth was 117%.

Consider `C/C(=N\Nc1ccc(Cl)cn1)c1ccccn1`, for which the growth was 2.11% (active).

In the case of `COc1cc2ncnc(Nc3ccc4c(cnn4C(=O)Nc4ccccc4)c3)c2cc1OC`, the growth is 80.8%.
